From the supplement of paper PMC3334620
Whole data set: some 33,000 sequences, median “E-score (-0.5 to 0.5)” near -0.036, cut for the highest 2% near 0.37. Only a selection was taken, and the highest values are over-represented in it overall.

Target: T1, Yer064c (UniProt P40041)
T1 sequence: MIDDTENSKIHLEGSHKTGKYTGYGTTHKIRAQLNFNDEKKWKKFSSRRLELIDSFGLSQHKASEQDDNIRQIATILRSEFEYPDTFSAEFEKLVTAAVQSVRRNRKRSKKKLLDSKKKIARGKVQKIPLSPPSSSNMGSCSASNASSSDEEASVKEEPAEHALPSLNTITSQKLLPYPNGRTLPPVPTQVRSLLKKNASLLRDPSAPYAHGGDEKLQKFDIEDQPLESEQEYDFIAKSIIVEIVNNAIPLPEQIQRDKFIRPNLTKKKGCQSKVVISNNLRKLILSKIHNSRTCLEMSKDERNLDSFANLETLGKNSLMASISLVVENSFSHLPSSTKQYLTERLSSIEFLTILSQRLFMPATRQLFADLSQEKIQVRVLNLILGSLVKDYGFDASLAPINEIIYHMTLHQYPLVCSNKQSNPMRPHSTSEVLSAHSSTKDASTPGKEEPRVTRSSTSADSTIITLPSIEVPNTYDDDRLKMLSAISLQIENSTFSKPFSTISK
Assay: PBM E-score (8-mer binding enrichment) (E-score (-0.5 to 0.5)); higher = stronger / more preferred TF binding
Conditions: protein concentration: 200 nM; construct: GST-full length
How it was run: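 Full-length yeast transcription factors or their DNA-binding domains, GST-tagged and expressed with PURExpress, were applied at about 100-200 nM to universal all-10-mer Agilent arrays. These arrays had been made double-stranded by primer extension on fresh or once-stripped slides. Detection used fluorescent anti-GST, normalisation used masliner, and E-scores for ungapped eight-base words pooled with reverse complements came from the Universal PBM Analysis Suite.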

Sequence | PBM E-score
CAGACGAG | -0.0357
GCACTGGC | -0.194
GCTCATTA | -0.044
ACGACTAG | 0.359
CGGTAGTC | 0.409
GCGAAAAC | -0.131
AGATCTCA | 0.0373
GCTGTAGA | -0.0534
GCTTGTAC | -0.18
CATTCACG | 0.0972
GGCCGGGA | -0.134
ACTTACAT | -0.0151
CACCCTGC | 0.118
GTGAGAAA | -0.0285
AGTGAAAT | 0.143
ATAGTCCC | 0.148
CACCGTAC | -0.0293
CCCCGCTA | -0.209
GATTCTCA | 0.221
ATTTAGTG | 0.127
GATAATCA | 0.384
AGTCAATG | 0.377
AAGTCAAG | 0.283
AGGACTAG | 0.275
GTTTGCTA | 0.0898

Sequence | PBM E-score
ACGAGTCG | 0.383
AAACTAAT | 0.243
AAGACTGC | 0.137
TAGCCGCA | -0.0712
AGGTGACA | -0.0676
AGGCCTCG | -0.184
AAAACAGG | -0.126
CGGGACCA | -0.208
ATTTTGCG | 0.00719
AATCACAG | 0.359
AAGAGTTG | 0.0206
GAGAGGAA | -0.0878
AAGCATAT | 0.0236
AGGGAAGA | -0.0141
CGAGTCGC | 0.383
AAATGATA | 0.104
GCAGTCAC | 0.435
ATTCACCG | 0.0472
ACCGCTCT | -0.114
ATTACTAG | 0.0126
AGGAATCG | 0.235
ATAATCAG | 0.33
CCTGGACA | -0.127
AGTCAATA | 0.383
CTGATTAA | 0.405

Sequence | PBM E-score
ATTTGGTG | -0.0429
GTCATACA | 0.374
ACAGTCAC | 0.405
CTGCATCA | -0.0294
AAAATAAC | 0.0567
GTAGCATA | -0.262
GCATATGA | 0.14
GTCATCGA | 0.389
CAATCACG | 0.296
AGGACTAA | 0.405
AGACTACC | 0.354
CCAATCAG | 0.0381
TAGCTCCA | -0.0907
ATACTCTC | 0.00838
CGGTATAC | -0.119
CGCGAGCC | 0.0358
ACTCACAG | 0.353
CACTCACC | 0.207
ATCCTGGG | -0.0196
GACTAAGC | 0.42
CAGACTGA | 0.134
AACAACCA | 0.13
CCATCCGA | 0.161
CGTCTCCC | -0.223
TAAACCAA | -0.0214

Sequence | PBM E-score
CTCGAGTA | 0.109
AAATGAGT | 0.427
ACCATACT | 0.0817
CCGTCCCG | -0.193
AGTGACTC | 0.486
AGAAGGGG | -0.324
ACTAGTCC | 0.164
AGCAGTCA | 0.412
GATTTACC | 0.00206
AACTAAAA | 0.0564
ACCTGAAA | -0.0522
AATCACCT | 0.438
GTTAATAA | 0.117
GGATTCAA | 0.18
GGCGACTA | 0.402
TAATAGCA | -0.09
CCTGACTC | 0.481
ACGGACCA | -0.125
CGACTCCA | 0.378
GTGAGTAA | 0.331
CCAGTCGC | -0.0128
AACGACTG | 0.133
ATAGGGGC | -0.262
CGCCCGAC | -0.0703
CGGTTCAG | -0.212

Sequence | PBM E-score
GACTACAA | 0.402
CAGAGGGA | -0.199
TAGTTGAA | 0.127
CTACTGAC | 0.177
GATCATGC | 0.134
ACGACTCC | 0.423
TCGTCAGA | -0.15
GATAGTAA | 0.149
TCGACCAA | -0.188
CCCGAGTC | 0.329
CATCGGCC | -0.0369
GCTAGTCC | 0.0288
CTTGTGAC | 0.222
ACTCGTAG | 0.218
AGTCGTCA | 0.389
CATGATGA | 0.261
ACCGAGTC | 0.377
AGTGATGA | 0.261
GGATTCCA | 0.0871
ACGACGAA | 0.139
GAGAGTCC | 0.256
AATCACTC | 0.385
CAGGACTA | 0.262
GGCAATCA | 0.283
CATTAGAC | 0.0825

Sequence | PBM E-score
CTATCGGC | -0.0556
GGAGTCAA | 0.431
GACGGCAA | -0.0972
CCTTCTAG | -0.244
AGAATCAA | 0.243
AGACTCAG | 0.434
GGAAGTGA | 0.0158
GGTCACAA | 0.0763
CACTCTCA | -0.0477
CCGTCGCG | -0.0591
TGTCCAAA | -0.0925
AGAGACTG | 0.0785
ATGGTGCC | -0.358
AGTTCATG | 0.215
GACGACGA | 0.00788
AAGGAGTC | 0.412
CAGTCTCC | 0.211
ATAGTCAC | 0.481
ATGCCGTA | -0.0237
ACGATTAC | 0.185
GCTTTCAA | 0.0808
ACTGTGAT | 0.165
AACCCATA | 0.111
CGTCACGC | -0.184
CGAAGTCC | 0.0182

Sequence | PBM E-score
GACTCTGA | 0.392
CGGTAGGC | -0.178
ATGTCATC | -0.179
CCTGGGAC | -0.363
ATCTCTAA | 0.0574
CCCCGTAA | -0.0314
GAGACGAA | -0.0519
CCAAGTTA | 0.0576
CGCGACTA | 0.397
GGGTCAGA | 0.00219
AGTTAGTG | 0.0232
CATAGGGG | -0.149
AGCTACCA | 0.0223
AGAAGCAG | -0.1
GTGATTGA | 0.401
CTGAGAGA | -0.0026
AATCAGGC | 0.306
TGGGCCCA | -0.123
AGACTATG | 0.319
CTAGTCGC | 0.316
TAGTCACA | 0.478
AGGAGTCC | 0.297
